Measured values published in PubChem BioAssay (NCATS).
Values joined by “and” are separate entries in the source; they are usually repeats but may differ in a detail not shown here. Equal entries are not always repeated. Inconclusive results are not listed. Active and inactive are the calls of the source. Calls follow the shape of the dose curve; as a rule, active = well fitted inhibition curve with a large enough effect; inconclusive = small, poorly fitted or top-dose-only effect; inactive = flat fitted curve, though single readings scatter.

Columns and labels:
HB3 = assay: qHTS profiling for inhibitors of Plasmodium falciparum proliferation (AID 504749); settings: P. falciparum in erythrocytes, SYBR Green DNA, 72 h; series mostly up to 28.7 µM
Outline: (§1)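 SYBR Green fluorescence (ex 485 nm, em 535 nm) reports parasite DNA after 72 h compound exposure of infected red cells at 0.3% parasitemia, 2.5% hematocrit; signal normalized to 0.29 uM artemisinin and vehicle wells.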

ICS = assay: as above; settings: P. falciparum in erythrocytes, SYBR Green DNA, 72 h; series mostly up to 28.7 µM
Outline: as §1

JCK = assay: as above; settings: P. falciparum in erythrocytes, SYBR Green DNA, 72 h; series mostly up to 28.7 µM
Outline: as §1

N140 = assay: as above; settings: P. falciparum in erythrocytes, SYBR Green DNA, 72 h; series mostly up to 28.7 µM
Outline: as §1

P93_24 = assay: as above; settings: P. falciparum in erythrocytes, SYBR Green DNA, 72 h; series mostly up to 28.7 µM
Outline: as §1

P94_40 = assay: as above; settings: P. falciparum in erythrocytes, SYBR Green DNA, 72 h; series mostly up to 28.7 µM
Outline: as §1

PAD = assay: as above; settings: P. falciparum in erythrocytes, SYBR Green DNA, 72 h; series mostly up to 28.7 µM
Outline: as §1

PC15 = assay: as above; settings: P. falciparum in erythrocytes, SYBR Green DNA, 72 h; series mostly up to 28.7 µM
Outline: as §1

PC26 = assay: as above; settings: P. falciparum in erythrocytes, SYBR Green DNA, 72 h; series mostly up to 28.7 µM
Outline: as §1

PC49 = assay: as above; settings: P. falciparum in erythrocytes, SYBR Green DNA, 72 h; series mostly up to 28.7 µM
Outline: as §1

SC27B = assay: as above; settings: P. falciparum in erythrocytes, SYBR Green DNA, 72 h; series mostly up to 28.7 µM
Outline: as §1

TAB109 = assay: as above; settings: P. falciparum in erythrocytes, SYBR Green DNA, 72 h; series mostly up to 28.7 µM
Outline: as §1

TAB113 = assay: as above; settings: P. falciparum in erythrocytes, SYBR Green DNA, 72 h; series mostly up to 28.7 µM
Outline: as §1

TAB165 = assay: as above; settings: P. falciparum in erythrocytes, SYBR Green DNA, 72 h; series mostly up to 28.7 µM
Outline: as §1

CRL-7250 = normal cell line; assay: Cytotoxic Profiling of Annotated Libraries Using Quantitative High-Throughput Screening (AID 1296008); settings: Five cell lines viability, CellTiter-Glo ATP luminescence, 48-72 h; max response: active compounds read low; as to max response: % is scaled to controls: 0 for no effect and ±100 for the full control effect
Outline: (§2)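 Cells exposed to compounds for 48 or 72 hr at 37 degrees Celsius. Viability read as ATP-coupled luminescence with CellTiter-Glo after 10 min at room temperature.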

HEK293 = assay: as above; settings: Five cell lines viability, CellTiter-Glo ATP luminescence, 48-72 h; max response: active compounds read low
Outline: as §2

HaCat = assay: as above; settings: Five cell lines viability, CellTiter-Glo ATP luminescence, 48-72 h; max response: active compounds read low
Outline: as §2

KB-3-1 = assay: as above; settings: Five cell lines viability, CellTiter-Glo ATP luminescence, 48-72 h; max response: active compounds read low
Outline: as §2

NIH3T3 = assay: as above; settings: Five cell lines viability, CellTiter-Glo ATP luminescence, 48-72 h; max response: active compounds read low
Outline: as §2

W2 = assay: qHTS profiling for inhibitors of Plasmodium falciparum proliferation (AID 504749); settings: P. falciparum in erythrocytes, SYBR Green DNA, 72 h; series mostly up to 28.7 µM
Outline: as §1
Also: nearly all actives have a fitted effect of over 60% in size.
Potency is read from the fitted curve at half-maximal effect.

CCOc1ccc(NC(=O)CC(C)O)cc1 (configuration not stated)
inactive: Potency (HB3) | Potency (ICS) | Potency (JCK) | Potency (N140) | Potency (P93_24) | Potency (P94_40) | Potency (PAD) | Potency (PC15) | Potency (PC26) | Potency (PC49) | Potency (SC27B) | Potency (TAB109) | Potency (TAB113) | Potency (TAB165) | max response (CRL-7250) -0.463% | max response (HEK293) 2.44% | max response (HaCat) -5.23% | max response (KB-3-1) -22.8% | max response (NIH3T3) 4.45%

COC(=O)C1=C(C)NC(C)=C(C(=O)O[C@@H]2CCCN(Cc3ccccc3)C2)[C@@H]1c1cccc([N+](=O)[O-])c1
active: Potency (CRL-7250) 15 µM | Potency (HEK293) 11.9 µM and 8.2 µM
inactive: max response (HaCat) -9.72% | max response (KB-3-1) 7.74% | max response (NIH3T3) -11.8% and -29.4%

CCCC(=O)O[C@]1(C(=O)CO)CC[C@H]2[C@@H]3CCC4=CC(=O)CC[C@]4(C)[C@H]3[C@@H](O)C[C@@]21C
inactive: max response (CRL-7250) -24.4% | outcome (HEK293) | max response (HaCat) -4.75% | max response (KB-3-1) 1.39% | max response (NIH3T3) -4.28%

CN1CCN(C(c2ccccc2)c2ccccc2)CC1
inactive: Potency (HB3) | Potency (ICS) | Potency (JCK) | Potency (PAD) | Potency (PC15) | Potency (PC49) | Potency (SC27B) | Potency (TAB109) | Potency (TAB113) | Potency (TAB165) | max response (CRL-7250) 1.17% and 3.11% | max response (HEK293) -9.52% | max response (HaCat) -15.7% | outcome (HaCat) | max response (KB-3-1) -11.4% and 1.83% | max response (NIH3T3) 3.7% | outcome (NIH3T3)
active: Potency (W2) 2.56 µM

NC[C@H]1O[C@H](O[C@H]2[C@H](O[C@@H]3O[C@H](CO)[C@@H](O)[C@H]3O)C(O)[C@H](N)C[C@@H]2N)[C@H](N)[C@@H](O)[C@@H]1O (some centres not stated)
inactive: max response (CRL-7250) -0.227% | max response (HEK293) 0.11% | max response (HaCat) -0.678% | max response (KB-3-1) -2.19% | outcome (NIH3T3)

CC(C)n1nc(-c2cc3cc(O)ccc3[nH]2)c2c(N)ncnc21
active: Potency (CRL-7250) 376 nM and 461 nM | Potency (HEK293) 1.33 µM and 1.46 µM | Potency (HaCat) 23.1 µM | Potency (KB-3-1) 1.3 µM | Potency (NIH3T3) 2.37 µM and 1.16 µM

CCn1cc(C(=O)O)c(=O)c2cnc(N3CCCC3)nc21
inactive: Potency (HB3) | Potency (ICS) | Potency (JCK) | Potency (N140) | Potency (P93_24) | Potency (P94_40) | Potency (PAD) | Potency (PC15) | Potency (PC26) | Potency (PC49) | Potency (SC27B) | Potency (TAB109) | Potency (TAB113) | Potency (TAB165) | Potency (W2) | max response (CRL-7250) 4.85% | max response (HEK293) 1.04% | max response (HaCat) -10.2% | max response (KB-3-1) 8.93% | max response (NIH3T3) -2.06%
